Measured values taken from ChEMBL document CHEMBL2218924, “A broad activity screen in support of a chemogenomic map for kinase signalling research and drug discovery” (Biochem J, 2013).

Assays:
[1] = target: T1, CDK9/cyclin T1 (Homo sapiens) (UniProt O60563+P50750); settings: at 1 µM
[2] = target: T1, CDK9/cyclin T1 (Homo sapiens); settings: at 10 µM
[3] = target: T2, Serine/threonine-protein kinase Chk1 (Homo sapiens) (UniProt O14757); settings: at 1 µM
T2 sequence (whole entry): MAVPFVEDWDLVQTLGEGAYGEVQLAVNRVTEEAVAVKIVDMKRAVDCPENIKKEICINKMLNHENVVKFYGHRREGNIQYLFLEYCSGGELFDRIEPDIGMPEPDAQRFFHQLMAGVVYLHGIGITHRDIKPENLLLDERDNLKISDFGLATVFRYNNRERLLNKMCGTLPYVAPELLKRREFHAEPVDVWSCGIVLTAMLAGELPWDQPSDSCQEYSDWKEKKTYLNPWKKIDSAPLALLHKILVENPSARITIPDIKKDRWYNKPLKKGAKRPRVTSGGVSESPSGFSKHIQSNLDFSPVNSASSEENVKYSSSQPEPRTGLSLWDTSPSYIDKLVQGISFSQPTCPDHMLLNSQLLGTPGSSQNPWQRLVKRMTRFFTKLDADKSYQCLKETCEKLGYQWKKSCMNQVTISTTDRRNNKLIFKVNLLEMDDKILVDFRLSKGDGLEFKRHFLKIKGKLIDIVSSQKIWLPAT

[4] = target: T2, Serine/threonine-protein kinase Chk1 (Homo sapiens); settings: at 10 µM
[5] = target: Serine/threonine-protein kinase Chk2 (Homo sapiens) (UniProt O96017); settings: at 1 µM
[6] = target: Serine/threonine-protein kinase Chk2 (Homo sapiens) (UniProt O96017); settings: at 10 µM
[7] = target: Casein kinase I isoform gamma-1 (Homo sapiens) (UniProt Q9HCP0); settings: at 1 µM
[8] = target: Casein kinase I isoform gamma-1 (Homo sapiens) (UniProt Q9HCP0); settings: at 10 µM
[9] = target: Casein kinase I isoform delta (Homo sapiens) (UniProt P48730); settings: at 1 µM
[10] = target: Casein kinase I isoform delta (Homo sapiens) (UniProt P48730); settings: at 10 µM
[11] = target: T3, Casein kinase II (Homo sapiens) (UniProt P67870+P68400+P19784); settings: at 1 µM
[12] = target: T3, Casein kinase II (Homo sapiens); settings: at 10 µM
[13] = target: Casein kinase II subunit alpha' (Homo sapiens) (UniProt P19784); settings: at 1 µM
[14] = target: Casein kinase II subunit alpha' (Homo sapiens) (UniProt P19784); settings: at 10 µM
[15] = target: Dual specificity protein kinase CLK2 (Homo sapiens) (UniProt P49760); settings: at 1 µM
[16] = target: Dual specificity protein kinase CLK2 (Homo sapiens) (UniProt P49760); settings: at 10 µM
[17] = target: Dual specificity protein kinase CLK3 (Homo sapiens) (UniProt P49761); settings: at 1 µM
[18] = target: Dual specificity protein kinase CLK3 (Homo sapiens) (UniProt P49761); settings: at 10 µM
[19] = target: Tyrosine-protein kinase CSK (Homo sapiens) (UniProt P41240); settings: at 1 µM
[20] = target: Tyrosine-protein kinase CSK (Homo sapiens) (UniProt P41240); settings: at 10 µM

Casein kinase I isoform gamma-1 (Homo sapiens), sequence (Q9HCP0 whole entry, looked up, canonical isoform): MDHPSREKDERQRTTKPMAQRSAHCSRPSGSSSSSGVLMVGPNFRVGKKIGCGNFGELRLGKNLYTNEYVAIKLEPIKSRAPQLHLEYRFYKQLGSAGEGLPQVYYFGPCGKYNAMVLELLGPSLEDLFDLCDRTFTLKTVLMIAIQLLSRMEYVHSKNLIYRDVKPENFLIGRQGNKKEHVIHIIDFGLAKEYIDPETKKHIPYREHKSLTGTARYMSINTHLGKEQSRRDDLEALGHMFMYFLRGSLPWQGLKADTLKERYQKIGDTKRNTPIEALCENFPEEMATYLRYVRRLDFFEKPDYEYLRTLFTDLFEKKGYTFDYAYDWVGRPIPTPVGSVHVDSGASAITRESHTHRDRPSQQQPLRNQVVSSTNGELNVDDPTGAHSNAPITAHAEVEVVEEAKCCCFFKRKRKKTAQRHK
Dual specificity protein kinase CLK3 (Homo sapiens), sequence (P49761 whole entry, looked up): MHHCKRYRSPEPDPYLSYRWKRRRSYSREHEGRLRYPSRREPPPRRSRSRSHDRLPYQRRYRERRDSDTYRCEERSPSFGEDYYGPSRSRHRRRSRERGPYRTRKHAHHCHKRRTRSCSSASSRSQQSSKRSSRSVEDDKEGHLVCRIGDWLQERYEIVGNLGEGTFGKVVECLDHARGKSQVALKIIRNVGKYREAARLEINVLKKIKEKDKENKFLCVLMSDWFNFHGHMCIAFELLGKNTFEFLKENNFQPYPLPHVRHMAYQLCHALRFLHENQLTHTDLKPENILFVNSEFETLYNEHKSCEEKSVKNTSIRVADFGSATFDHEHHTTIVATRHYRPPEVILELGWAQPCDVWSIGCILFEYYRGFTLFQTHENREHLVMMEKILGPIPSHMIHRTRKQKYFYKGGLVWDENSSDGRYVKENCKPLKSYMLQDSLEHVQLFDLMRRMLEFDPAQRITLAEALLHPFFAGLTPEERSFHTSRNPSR
Casein kinase I isoform delta (Homo sapiens), sequence (P48730 whole entry, looked up, canonical isoform): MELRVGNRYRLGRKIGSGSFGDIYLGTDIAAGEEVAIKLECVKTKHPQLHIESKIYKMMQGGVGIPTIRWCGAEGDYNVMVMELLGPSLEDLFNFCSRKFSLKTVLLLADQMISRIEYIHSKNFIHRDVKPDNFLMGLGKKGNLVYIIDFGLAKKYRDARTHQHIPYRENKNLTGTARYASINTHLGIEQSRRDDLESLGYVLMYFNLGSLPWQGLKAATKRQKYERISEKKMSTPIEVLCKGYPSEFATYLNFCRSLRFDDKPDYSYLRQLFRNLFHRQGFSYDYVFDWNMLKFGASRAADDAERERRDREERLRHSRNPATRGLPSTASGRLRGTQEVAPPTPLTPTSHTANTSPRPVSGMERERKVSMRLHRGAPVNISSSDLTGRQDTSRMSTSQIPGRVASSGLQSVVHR
Casein kinase II subunit alpha' (Homo sapiens), sequence (P19784 whole entry, looked up): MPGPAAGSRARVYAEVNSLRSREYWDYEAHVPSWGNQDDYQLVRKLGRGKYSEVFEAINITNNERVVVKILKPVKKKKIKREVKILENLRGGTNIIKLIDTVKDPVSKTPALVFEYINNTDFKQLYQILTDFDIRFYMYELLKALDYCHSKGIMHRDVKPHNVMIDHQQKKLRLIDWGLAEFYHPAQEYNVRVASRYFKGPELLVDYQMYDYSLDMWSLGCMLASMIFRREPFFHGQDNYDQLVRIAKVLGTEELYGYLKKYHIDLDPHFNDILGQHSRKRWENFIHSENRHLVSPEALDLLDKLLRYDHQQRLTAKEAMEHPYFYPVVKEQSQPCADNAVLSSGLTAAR
T3 sequence (P19784 whole entry, looked up): as above
T3 sequence (P67870 whole entry, looked up): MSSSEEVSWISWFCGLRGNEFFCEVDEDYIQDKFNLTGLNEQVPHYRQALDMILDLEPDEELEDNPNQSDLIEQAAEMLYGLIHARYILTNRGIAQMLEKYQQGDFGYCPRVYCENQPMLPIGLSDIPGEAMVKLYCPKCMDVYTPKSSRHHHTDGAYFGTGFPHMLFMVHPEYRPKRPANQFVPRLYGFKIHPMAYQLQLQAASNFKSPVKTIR
T3 sequence (P68400 whole entry, looked up): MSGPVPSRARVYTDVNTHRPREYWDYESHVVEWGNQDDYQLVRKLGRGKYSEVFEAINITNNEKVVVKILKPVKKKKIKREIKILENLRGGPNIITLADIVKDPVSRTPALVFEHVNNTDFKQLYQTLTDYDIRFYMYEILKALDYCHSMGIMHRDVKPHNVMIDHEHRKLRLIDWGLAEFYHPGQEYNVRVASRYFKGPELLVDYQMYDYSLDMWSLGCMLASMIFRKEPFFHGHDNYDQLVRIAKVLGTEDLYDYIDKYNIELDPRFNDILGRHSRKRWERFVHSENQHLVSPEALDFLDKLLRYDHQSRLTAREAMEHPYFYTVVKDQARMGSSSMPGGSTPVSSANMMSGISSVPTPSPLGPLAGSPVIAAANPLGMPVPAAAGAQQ
Tyrosine-protein kinase CSK (Homo sapiens), sequence (P41240 2-450 limits assumed): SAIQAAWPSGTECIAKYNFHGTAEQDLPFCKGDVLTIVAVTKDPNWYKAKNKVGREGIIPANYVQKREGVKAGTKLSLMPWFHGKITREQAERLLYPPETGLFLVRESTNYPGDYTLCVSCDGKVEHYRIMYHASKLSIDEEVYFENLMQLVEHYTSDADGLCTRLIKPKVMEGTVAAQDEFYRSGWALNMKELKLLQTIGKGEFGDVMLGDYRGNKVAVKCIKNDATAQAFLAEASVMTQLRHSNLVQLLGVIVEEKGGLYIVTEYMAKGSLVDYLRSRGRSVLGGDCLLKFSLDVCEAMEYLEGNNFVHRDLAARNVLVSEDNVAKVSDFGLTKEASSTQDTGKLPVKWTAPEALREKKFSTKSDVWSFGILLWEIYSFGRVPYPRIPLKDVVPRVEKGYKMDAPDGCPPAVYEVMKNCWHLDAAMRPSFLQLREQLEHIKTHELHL
Serine/threonine-protein kinase Chk2 (Homo sapiens), sequence (O96017 whole entry, canonical isoform): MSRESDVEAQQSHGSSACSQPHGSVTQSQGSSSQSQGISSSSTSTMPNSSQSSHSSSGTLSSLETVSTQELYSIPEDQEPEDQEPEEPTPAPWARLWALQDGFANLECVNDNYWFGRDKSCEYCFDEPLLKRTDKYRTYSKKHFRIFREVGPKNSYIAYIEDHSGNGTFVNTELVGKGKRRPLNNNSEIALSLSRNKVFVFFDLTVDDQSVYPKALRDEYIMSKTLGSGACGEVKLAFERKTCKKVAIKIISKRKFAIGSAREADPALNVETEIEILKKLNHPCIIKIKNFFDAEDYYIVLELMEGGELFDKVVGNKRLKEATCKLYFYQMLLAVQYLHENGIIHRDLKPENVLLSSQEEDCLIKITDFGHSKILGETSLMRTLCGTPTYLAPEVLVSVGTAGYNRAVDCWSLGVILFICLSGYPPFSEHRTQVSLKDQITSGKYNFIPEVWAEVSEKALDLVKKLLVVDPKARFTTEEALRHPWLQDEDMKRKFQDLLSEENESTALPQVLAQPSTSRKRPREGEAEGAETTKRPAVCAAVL
Dual specificity protein kinase CLK2 (Homo sapiens), sequence (P49760 whole entry, looked up): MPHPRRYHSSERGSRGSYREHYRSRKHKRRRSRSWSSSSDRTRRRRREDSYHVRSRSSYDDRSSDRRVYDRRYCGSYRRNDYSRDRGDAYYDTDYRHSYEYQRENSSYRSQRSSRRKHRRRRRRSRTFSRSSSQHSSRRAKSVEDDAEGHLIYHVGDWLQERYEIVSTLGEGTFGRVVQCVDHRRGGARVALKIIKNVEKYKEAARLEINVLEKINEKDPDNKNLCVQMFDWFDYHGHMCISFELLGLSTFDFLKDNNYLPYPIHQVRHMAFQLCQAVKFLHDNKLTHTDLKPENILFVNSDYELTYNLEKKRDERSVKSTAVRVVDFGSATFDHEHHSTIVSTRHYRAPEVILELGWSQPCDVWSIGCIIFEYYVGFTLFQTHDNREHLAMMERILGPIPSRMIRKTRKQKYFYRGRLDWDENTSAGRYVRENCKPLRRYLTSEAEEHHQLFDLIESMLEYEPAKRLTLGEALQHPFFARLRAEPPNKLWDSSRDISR

Compound | residual activity [1] | residual activity [2] | residual activity [3] | residual activity [4] | residual activity [5] | residual activity [6] | residual activity [7] | residual activity [8] | residual activity [9] | residual activity [10] | residual activity [11] | residual activity [12] | residual activity [13] | residual activity [14] | residual activity [15] | residual activity [16] | residual activity [17] | residual activity [18] | residual activity [19] | residual activity [20]
Cn1nc2c3c(cccc31)C(=O)c1ccccc1-2 | 94% | 90% | 94% | 75% | 75% | 40% | 99% | 82% | 15% | 1% | 87% | 59% | 99% | 65% | 86% | 83% | 76% | 66% | 101% | 90%
O=Nc1c(-c2c(O)[nH]c3ccccc23)[nH]c2ccccc12 | 26% | 11% | 65% | 30% | 13% | 2% | 57% | 19% | 14% | 4% | 112% | 78% | 102% | 58% | 14% | 4% | 79% | 54% | 101% | 78%
O=C(Nc1cccc(Nc2cc(Nc3cccc(C(F)(F)F)c3)ncn2)c1)C1CC1 | 85% | 62% | 89% | 86% | 97% | 74% | 85% | 66% | 85% | 54% | 107% | 104% | 114% | 103% | 99% | 101% | 89% | 32% | 114% | 96%
Cc1ccc(S(=O)(=O)/C=C/C#N)cc1 | 102% | 87% | 99% | 89% | 85% | 78% | 80% | 83% | 96% | 89% | 116% | 98% | 114% | 103% | 110% | 112% | 96% | 96% | 116% | 105%
Nc1n[nH]c2nnc(-c3c(-c4ccccc4)nn4ccccc34)cc12 | 98% | 92% | 90% | 82% | 98% | 78% | 94% | 84% | 60% | 17% | 98% | 85% | 101% | 92% | 98% | 84% | 84% | 90% | 107% | 103%
CCN(CC)CCCCN1c2ccccc2Oc2ccc(Cl)cc21 | 108% | 108% | 99% | 103% | 94% | 103% | 102% | 103% | 95% | 96% | 104% | 103% | 137% | 101% | 117% | 127% | 89% | 92% | 113% | 102%
O=C(O)c1ccc2c3c1cccc3c(=O)n1c3ccccc3nc21 | 75% | 30% | 99% | 94% | 86% | 38% | 99% | 65% | 87% | 58% | 22% | -4% | 18% | 4% | 77% | 27% | 77% | 32% | 102% | 88%
CNc1cc2c(Nc3cccc(Br)c3)ncnc2cn1 | 86% | 86% | 88% | 77% | 97% | 56% | 101% | 69% | 111% | 90% | 90% | 89% | 118% | 96% | 113% | 98% | 95% | 33% | 109% | 92%
COc1cc2ncnc(Nc3ccc(O)c(Br)c3)c2cc1OC | 91% | 41% | 80% | 70% | 46% | 11% | 90% | 41% | 81% | 38% | 58% | 44% | 97% | 38% | 80% | 30% | 82% | 118% | 90% | 76%
CN(C)c1ccc(/C=C2\C(=O)Nc3ccccc32)cc1 | 107% | 93% | 90% | 72% | 73% | 36% | 91% | 74% | 56% | 21% | 87% | 108% | 115% | 96% | 86% | 48% | 77% | 13% | 116% | 119%
COc1ccc(S(=O)(=O)N(CCO)c2ccccc2CN(C)C/C=C/c2ccc(Cl)cc2)cc1 | 87% | 113% | 92% | 89% | 103% | 73% | 103% | 75% | 87% | 66% | 89% | 94% | 106% | 95% | 127% | 102% | 89% | 86% | 115% | 84%
Cn1cnc2cc3c(Nc4cccc(Br)c4)ncnc3cc21 | 108% | 93% | 95% | 92% | 89% | 56% | 84% | 81% | 87% | 64% | 87% | 119% | 126% | 89% | 106% | 75% | 91% | 112% | 105% | 97%
COc1ccc(CNc2nc(N(CCO)CCO)nc3c2ncn3C(C)C)cc1 | 29% | 0% | 93% | 87% | 77% | 33% | 67% | 29% | 40% | 6% | 96% | 101% | 100% | 107% | 48% | 18% | 87% | 62% | 106% | 96%
N#CCCc1ccc2c(c1)-c1[nH]c3ccc([N+](=O)[O-])cc3c1CC(=O)N2 | 1% | 0% | 39% | 16% | 4% | 0% | – | – | – | – | – | – | – | – | – | – | – | – | – | –
CC#CC(=O)Nc1cc2c(Nc3ccc(F)c(Cl)c3)ncnc2cn1 | 97% | 96% | 89% | 98% | 99% | 108% | 89% | 95% | 93% | 106% | 78% | 114% | 120% | 86% | 103% | 88% | 83% | 125% | 103% | 99%
Cn1cc(/C=C2\C(=O)Nc3ccc(S(N)(=O)=O)cc32)c2ccccc21 | 62% | 55% | 16% | 7% | 4% | 1% | 88% | 52% | 93% | 59% | 79% | 111% | 124% | 80% | 35% | 14% | 45% | -3% | 114% | 92%
CC(C)n1cnc2c(NCc3ccccc3)nc(NCCCO)nc21 | 56% | 7% | 95% | 87% | 86% | 60% | 94% | 49% | 70% | 22% | 102% | 94% | 110% | 108% | 53% | 14% | 88% | 67% | 104% | 100%
N#C/C(=C(\N)Sc1ccc(N)cc1)c1ccccc1C(F)(F)F | 81% | 96% | 90% | 86% | 94% | 81% | 103% | 87% | 87% | 82% | 96% | 99% | 108% | 104% | 97% | 94% | 95% | 92% | 106% | 87%
O=C1Nc2cc(Br)ccc2/C1=C1/Nc2ccccc2/C1=N\O | 32% | 42% | 45% | 19% | 18% | 3% | 64% | 73% | 51% | 17% | 94% | 86% | 94% | 57% | 92% | 74% | 79% | 54% | 94% | 89%
O=C1NC(=O)/C(=C\c2ccc3nccnc3c2)S1 | 60% | 14% | 85% | 91% | 78% | 33% | 92% | 44% | 88% | 46% | -13% | -12% | -12% | -5% | 43% | 6% | 19% | -1% | 102% | 99%
O=c1c2ccccc2[nH]c(=S)n1CCN1CCC(=C(c2ccc(F)cc2)c2ccc(F)cc2)CC1 | 100% | 97% | 95% | 104% | 93% | 85% | 82% | 78% | 80% | 63% | 89% | 116% | 125% | 93% | 115% | 94% | 90% | 64% | 120% | 98%
CCC(=O)Nc1ccc2ncnc(Nc3cccc(Br)c3)c2c1 | 102% | 86% | 85% | 87% | 95% | 87% | 87% | 95% | 97% | 100% | 107% | 101% | 125% | 90% | 125% | 105% | 76% | 142% | 104% | 93%
Oc1ccc(Nc2nc(-c3ccc(Cl)cc3)cs2)cc1 | 104% | 99% | 99% | 104% | 64% | 40% | 113% | 98% | 79% | 72% | 101% | 97% | 100% | 99% | 118% | 101% | 92% | 75% | 98% | 113%
Oc1c2ccccc2c2c3c(cccc13)N=N2 | 96% | 55% | 72% | 32% | 29% | 2% | 99% | 48% | 5% | 1% | 60% | 19% | 59% | 18% | 36% | 21% | 72% | 34% | 105% | 93%
O=C1NC(=O)c2cc(Nc3ccc(F)cc3)c(Nc3ccc(F)cc3)cc21 | 100% | 88% | 85% | 103% | 84% | 77% | 86% | 68% | 84% | 45% | 90% | 110% | 125% | 96% | 100% | 40% | 79% | 129% | 98% | 93%
Cc1ccc(NC2=CC(=O)c3sc(C)nc3C2=O)cc1 | 104% | 106% | 96% | 87% | 96% | 82% | 97% | 88% | 96% | 88% | 100% | 101% | 100% | 107% | 111% | 109% | 95% | 88% | 98% | 95%
COc1cc2ncnc(Nc3ccc(Oc4ccccc4)cc3)c2cc1OC | 99% | 93% | 76% | 88% | 24% | 8% | 93% | 89% | 83% | 101% | 93% | 100% | 114% | 108% | 108% | 106% | 82% | 99% | 12% | 3%
